Test results from PubChem BioAssay.
Values without a mark were called inactive. The rule behind the calls is not given here.

biological target: Pantothenate synthetase (Mycobacterium tuberculosis (strain ATCC 25618 / H37Rv)) (UniProt P9WIL5); assay: Recombinant Mtb pantothenate synthetase (PanC) inhibitors, coupled enzyme, confirmatory (AID 375); conditions: coupled enzyme assay; at 10 µM, hits give high values;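 note: 0% = full reaction with vehicle and 100% = no enzyme background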
Sequence (P9WIL5 whole entry, looked up): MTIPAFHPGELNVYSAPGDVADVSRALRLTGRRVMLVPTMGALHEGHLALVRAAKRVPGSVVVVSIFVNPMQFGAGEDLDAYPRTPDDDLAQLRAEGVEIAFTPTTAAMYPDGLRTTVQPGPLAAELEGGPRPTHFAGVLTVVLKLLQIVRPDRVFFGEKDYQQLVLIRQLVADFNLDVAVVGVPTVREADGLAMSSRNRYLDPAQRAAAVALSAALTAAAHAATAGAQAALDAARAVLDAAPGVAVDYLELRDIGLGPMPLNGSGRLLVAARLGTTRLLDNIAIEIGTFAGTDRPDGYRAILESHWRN

Compound	inhibition [%]
CS(=O)(=O)N1CCN(c2ccccc2NC(=O)c2ccc(-c3ccc(Cl)cc3Cl)o2)CC1	7
CCCCOc1ccc(C(=O)Nc2ccc(N3CCN(C(C)=O)CC3)cc2)cc1	0
Cc1ccc(-n2c(=O)c3sccc3n(CC(=O)NCc3ccco3)c2=O)cc1	0
Cn1c(C(=O)OCC(=O)NCC2CCCO2)cc2sccc21 (configuration not stated)	2
CC(=O)Nc1cccc(NC(=O)CSc2nnnn2C)c1	0
CC1Oc2ccccc2N(Cc2ccccc2Cl)C1=O (configuration not stated)	9
O=C(CCOc1ccccc1)NCc1ccccc1	0
CCCS(=O)(=O)N1CCN(C(=O)c2cccnc2)CC1	0
COC(=O)c1sc(N2C(=O)C(O)=C(C(=O)c3ccc(C)o3)C2c2ccc(F)cc2)nc1C (configuration not stated)	8
CCOCCn1cnc2sc(C(=O)NCC(=O)OCC)c(C)c2c1=O	10
CSCCC(NC(=O)CCN1C(=O)c2ccccc2C1=O)C(=O)O (configuration not stated)	0
COc1ccc(C2C(C(=O)c3sc(C)nc3C)=C(O)C(=O)N2CCN(C)C)cc1 (configuration not stated)	9
Cc1c(NC(=O)C2(c3ccccc3)CCOCC2)c(=O)n(-c2ccccc2)n1C	3
CC(C)(NC(=O)N1CCCC1)c1cccc(C(C)(C)NC(=O)N2CCCC2)c1	0
NC(=O)NC(c1ccccc1)c1ccccc1F (configuration not stated)	3
CC1(C)S[C@@H]2[C@H](NC(=O)Cc3ccccc3)C(=O)N2[C@H]1C(=O)O	6
Cc1nnc2n(-c3ccccc3)c(=O)c3c4c(sc3n12)CCCC4	2
